# In publication PMC7862700, “An all-to-all approach to the identification of sequence-specific readers for epigenetic DNA modifications on cytosine”:
# How the values were obtained:
# Test in all cases: DAPPL (digital affinity profiling via proximity ligation, sequencing); 10 mM Tris-HCl pH 7.5, 50 mM NaCl, 1 mM DTT, 4% glycerol, room temperature, 30 min; GST-TFs on glutathione beads, 16-mer random dsDNA library, 0.1% formaldehyde crosslink after washing; high values mean tight binding
# FEV = molecular target: T1, FEV (Homo sapiens, UniProt Q99581 1-238); conditions: protein: recombinant; tags: N-terminal GST; dsDNA, one strand shown
# T1 sequence: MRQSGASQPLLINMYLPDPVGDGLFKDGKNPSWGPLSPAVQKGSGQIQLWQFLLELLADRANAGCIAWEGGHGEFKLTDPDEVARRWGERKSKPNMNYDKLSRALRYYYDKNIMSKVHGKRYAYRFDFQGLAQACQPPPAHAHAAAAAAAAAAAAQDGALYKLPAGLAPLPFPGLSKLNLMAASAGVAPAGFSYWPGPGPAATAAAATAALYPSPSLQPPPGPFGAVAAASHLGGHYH
# Method in brief: (§1)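 Human transcription factors carrying a GST fusion were produced in yeast, bound to glutathione beads, tagged with DNA barcodes and pooled together with a tag-only sample. Each pool was held with 200 nmole of a random double-stranded 16-mer DNA library in Tris/NaCl/DTT/glycerol buffer for 30 min at room temperature, then washed, crosslinked in 0.1% formaldehyde, proximity-ligated with BsaI/T4 ligase (1 h, 37 °C), PCR-amplified and sequenced on an Illumina NextSeq500. Binding signal is the read frequency of each hexamer for a given factor divided by its frequency in the tag-only sample.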
# ETV5 = ETV5 (Homo sapiens, UniProt P41161 1-510); conditions: protein: recombinant; tags: N-terminal GST; dsDNA, one strand shown
# Method in brief: as §1
# HSF1 = HSF1 (Homo sapiens, UniProt Q00613 1-529); conditions: protein: recombinant; tags: N-terminal GST; chain copies: 3; dsDNA, one strand shown
# Method in brief: as §1
# SPIC = molecular target: T2, SPIC (Homo sapiens, UniProt Q8N5J4 1-248); conditions: protein: recombinant; tags: N-terminal GST; dsDNA, one strand shown
# T2 sequence: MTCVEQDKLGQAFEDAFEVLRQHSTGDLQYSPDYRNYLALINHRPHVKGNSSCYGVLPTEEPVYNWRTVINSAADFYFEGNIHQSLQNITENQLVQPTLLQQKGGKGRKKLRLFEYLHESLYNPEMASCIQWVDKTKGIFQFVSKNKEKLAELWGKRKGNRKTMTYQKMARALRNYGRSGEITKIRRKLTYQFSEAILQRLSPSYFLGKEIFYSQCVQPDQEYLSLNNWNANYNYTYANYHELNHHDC
# Method in brief: as §1
# ELF4 = ELF4 (Homo sapiens, UniProt Q99607 1-663); conditions: protein: recombinant; tags: N-terminal GST; dsDNA, one strand shown
# Method in brief: as §1
# ELK4 = molecular target: T3, ELK4 (Homo sapiens, UniProt P28324-2 1-405); conditions: protein: recombinant; tags: N-terminal GST; dsDNA, one strand shown
# T3 sequence: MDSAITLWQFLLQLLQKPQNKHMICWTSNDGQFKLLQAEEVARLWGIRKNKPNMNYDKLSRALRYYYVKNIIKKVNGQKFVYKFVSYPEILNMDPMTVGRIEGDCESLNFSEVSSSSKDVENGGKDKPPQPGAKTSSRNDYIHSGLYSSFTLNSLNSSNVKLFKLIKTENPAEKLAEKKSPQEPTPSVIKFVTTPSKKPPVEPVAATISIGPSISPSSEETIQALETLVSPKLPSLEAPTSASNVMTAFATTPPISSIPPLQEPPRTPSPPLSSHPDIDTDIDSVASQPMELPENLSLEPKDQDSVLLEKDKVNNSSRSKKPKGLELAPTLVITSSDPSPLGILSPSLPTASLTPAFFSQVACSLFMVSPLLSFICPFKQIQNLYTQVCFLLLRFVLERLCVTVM
# Method in brief: as §1
# ETV2 = molecular target: T4, ETV2 (Homo sapiens, UniProt O00321 1-342); conditions: protein: recombinant; tags: N-terminal GST; dsDNA, one strand shown
# T4 sequence: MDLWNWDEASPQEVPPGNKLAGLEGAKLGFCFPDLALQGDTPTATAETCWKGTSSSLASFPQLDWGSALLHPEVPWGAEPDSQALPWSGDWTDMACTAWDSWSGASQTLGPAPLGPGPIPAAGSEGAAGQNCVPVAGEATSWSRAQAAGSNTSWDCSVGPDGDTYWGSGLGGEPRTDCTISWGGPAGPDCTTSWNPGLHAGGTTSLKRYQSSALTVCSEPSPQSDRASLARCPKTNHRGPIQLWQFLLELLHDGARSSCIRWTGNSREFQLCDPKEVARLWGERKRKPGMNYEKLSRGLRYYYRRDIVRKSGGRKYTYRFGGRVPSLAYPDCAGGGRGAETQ
# Method in brief: as §1
# ELF3 = molecular target: T5, ELF3 (Homo sapiens, UniProt P78545 1-371); conditions: protein: recombinant; tags: N-terminal GST; dsDNA, one strand shown
# T5 sequence: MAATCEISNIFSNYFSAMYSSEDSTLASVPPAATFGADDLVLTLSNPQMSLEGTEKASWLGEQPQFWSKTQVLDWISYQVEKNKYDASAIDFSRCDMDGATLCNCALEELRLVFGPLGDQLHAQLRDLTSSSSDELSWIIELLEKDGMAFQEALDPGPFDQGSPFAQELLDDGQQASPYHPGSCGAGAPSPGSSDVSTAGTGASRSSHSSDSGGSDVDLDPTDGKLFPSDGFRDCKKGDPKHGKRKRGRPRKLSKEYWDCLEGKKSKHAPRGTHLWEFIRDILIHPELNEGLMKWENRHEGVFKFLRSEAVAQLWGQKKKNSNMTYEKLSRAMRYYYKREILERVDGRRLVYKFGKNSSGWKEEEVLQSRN
# Method in brief: as §1
# CRX = CRX (Homo sapiens, UniProt O43186 1-299); conditions: protein: recombinant; tags: N-terminal GST; dsDNA, one strand shown
# Method in brief: as §1
# Chain of ELF4 (Q99607 whole entry): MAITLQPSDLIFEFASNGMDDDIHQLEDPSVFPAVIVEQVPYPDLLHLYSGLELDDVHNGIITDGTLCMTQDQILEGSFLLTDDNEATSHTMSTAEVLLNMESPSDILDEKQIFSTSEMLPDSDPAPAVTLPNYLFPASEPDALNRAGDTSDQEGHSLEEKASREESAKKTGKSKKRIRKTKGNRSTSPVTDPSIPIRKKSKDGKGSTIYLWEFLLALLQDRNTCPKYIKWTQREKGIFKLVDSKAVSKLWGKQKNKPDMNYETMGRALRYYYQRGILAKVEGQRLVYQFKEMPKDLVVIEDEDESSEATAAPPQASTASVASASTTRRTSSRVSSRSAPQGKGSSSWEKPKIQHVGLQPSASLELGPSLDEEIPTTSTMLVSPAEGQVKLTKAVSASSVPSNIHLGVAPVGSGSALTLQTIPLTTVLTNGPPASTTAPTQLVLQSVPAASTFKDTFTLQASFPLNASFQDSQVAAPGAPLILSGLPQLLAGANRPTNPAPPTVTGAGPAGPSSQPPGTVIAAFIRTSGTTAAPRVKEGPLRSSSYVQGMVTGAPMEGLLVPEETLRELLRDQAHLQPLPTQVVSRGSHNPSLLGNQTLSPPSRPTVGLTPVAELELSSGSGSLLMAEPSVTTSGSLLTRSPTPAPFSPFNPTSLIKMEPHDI
# Chain of HSF1 (Q00613 whole entry): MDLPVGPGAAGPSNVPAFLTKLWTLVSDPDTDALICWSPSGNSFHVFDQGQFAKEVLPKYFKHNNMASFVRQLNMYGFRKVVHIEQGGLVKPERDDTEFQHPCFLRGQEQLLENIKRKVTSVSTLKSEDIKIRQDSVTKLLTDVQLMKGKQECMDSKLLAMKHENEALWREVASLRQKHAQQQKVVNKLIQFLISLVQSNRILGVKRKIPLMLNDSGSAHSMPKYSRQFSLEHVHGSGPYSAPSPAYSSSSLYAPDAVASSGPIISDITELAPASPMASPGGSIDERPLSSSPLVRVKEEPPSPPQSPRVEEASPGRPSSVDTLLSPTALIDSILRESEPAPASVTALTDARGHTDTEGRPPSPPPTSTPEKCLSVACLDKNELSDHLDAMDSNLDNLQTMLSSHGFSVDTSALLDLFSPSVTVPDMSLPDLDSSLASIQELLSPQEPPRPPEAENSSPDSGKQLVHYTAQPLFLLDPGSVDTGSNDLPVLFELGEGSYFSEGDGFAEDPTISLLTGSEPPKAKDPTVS
# Chain of ETV5 (P41161 whole entry): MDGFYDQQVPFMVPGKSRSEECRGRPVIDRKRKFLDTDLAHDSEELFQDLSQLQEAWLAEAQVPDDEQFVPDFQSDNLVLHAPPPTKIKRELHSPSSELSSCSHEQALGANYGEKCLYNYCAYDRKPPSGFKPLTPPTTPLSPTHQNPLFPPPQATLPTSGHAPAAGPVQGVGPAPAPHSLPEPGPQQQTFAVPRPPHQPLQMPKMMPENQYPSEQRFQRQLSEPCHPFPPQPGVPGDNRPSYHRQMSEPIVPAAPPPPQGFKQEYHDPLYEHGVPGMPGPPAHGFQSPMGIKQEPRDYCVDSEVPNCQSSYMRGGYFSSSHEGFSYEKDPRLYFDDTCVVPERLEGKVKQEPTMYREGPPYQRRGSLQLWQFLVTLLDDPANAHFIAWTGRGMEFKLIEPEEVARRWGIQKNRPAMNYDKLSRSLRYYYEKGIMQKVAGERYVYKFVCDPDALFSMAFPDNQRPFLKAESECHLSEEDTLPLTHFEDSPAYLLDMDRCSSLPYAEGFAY
# Chain of CRX (O43186 whole entry): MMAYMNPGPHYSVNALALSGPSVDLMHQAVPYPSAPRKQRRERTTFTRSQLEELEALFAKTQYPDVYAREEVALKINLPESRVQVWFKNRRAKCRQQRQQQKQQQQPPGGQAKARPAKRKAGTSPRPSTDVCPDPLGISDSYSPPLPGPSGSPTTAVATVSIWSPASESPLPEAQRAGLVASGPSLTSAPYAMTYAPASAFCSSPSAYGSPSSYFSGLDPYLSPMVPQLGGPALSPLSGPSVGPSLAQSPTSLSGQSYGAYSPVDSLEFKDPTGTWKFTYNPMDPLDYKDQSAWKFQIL
sequence,measurement,setting,value
CCCGCC,binding signal,FEV,"1.5 fold enrichment (6-mer frequency, TF over GST control)"
same,binding signal,ETV5,"1.31 fold enrichment (6-mer frequency, TF over GST control)"
same,binding signal,HSF1,"1.17 fold enrichment (6-mer frequency, TF over GST control)"
same,binding signal,SPIC,"1.67 fold enrichment (6-mer frequency, TF over GST control)"
same,binding signal,ELF4,"1.66 fold enrichment (6-mer frequency, TF over GST control)"
same,binding signal,ELK4,"1.43 fold enrichment (6-mer frequency, TF over GST control)"
same,binding signal,ETV2,"1.6 fold enrichment (6-mer frequency, TF over GST control)"
same,binding signal,ELF3,"1.45 fold enrichment (6-mer frequency, TF over GST control)"
same,binding signal,CRX,"1.21 fold enrichment (6-mer frequency, TF over GST control)"
